Compound activity as filed in PubChem.
In the library only some 2.3% were active in any assay of this set; here they are far more common.
Nrf2 activator: activators of Nrf2 (ARE) signaling; AREc32 ARE-luciferase reporter (MCF7-derived line), luminescence, 24 h; Potency, µM (doses to about 46.1 µM), inactives show at the highest dose activation, most hits filed as activators; 410,000 tested, 0.31% active; note: potency is the fitted concentration of half-maximal effect; % of control where 0% means no effect; nearly all actives have a fitted effect of over 65% in size
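ARE-driven firefly luciferase activity in AREc32 cells measured after a 24 hr compound exposure at 37 deg C, using Steady-Glo reagent and a 30 min room-temperature hold.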
IL2 activator: IL-2 activation. IL-2 activation reporter assay, cell-based qHTS; stimulated with anti-CD3/CD4/CD28 beads; in transgenic mouse T cells. activation, % (series mostly up to about 46 µM). 360,000 tested, 0.065% active; in the data active = activation above about 50%; inconclusive = mostly about 30% to 49%; note: 0% is about no effect
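Unstimulated transgenic mouse T cells, 750 per well, received compound and, after 60 minutes, anti-CD3/anti-CD4 bead plus anti-CD28 stimulation. EGFP and DsRed were quantified after 18 hours.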
Nrf2 block: blocks Nrf2 signaling; A549 ARE-Fluc reporter, luciferase luminescence, 18-24 h; Potency, µM (titrated, usually from 46 µM), for inactives: at the highest dose activity change, negative = inhibition, hits mostly inhibitors; 360,000 tested, 2.1% active; note: potency is the fitted concentration of half-maximal effect; % is set by controls: 0 for no effect and ±100 for the full control effect; nearly all actives have a fitted effect of over 60% in size
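In this cell-based qHTS, ARE-driven firefly luciferase in A549 cells reports Nrf2 activity; the luminescent signal after BugLite lysis is the measured value, with a prior CellTiter-Fluor read for cell health.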
A549 tox: A549 cytotoxicity, counter-screen for Nrf2 inhibitors; A549 ARE-Fluc cells, CellTiter-Fluor viability, 18-24 h; Potency, µM (top dose mostly 46 µM), for inactives: top-dose activity change, negative = cytotoxicity, most hits filed as inhibitors; 390,000 tested, 0.16% active; note: potency is the fitted concentration of half-maximal effect; % is set by controls: 0 for no effect and ±100 for the full control effect
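A549 ARE-Fluc cells in 5% FBS OPTI-MEM, 5000 cells/well, rested 2 h then exposed to compounds in concentration-response for 18-24 h at 37 °C. Viability by CellTiter-Fluor fluorescence (Ex 405/Em 525) after 30 min; luciferase luminescence (BugLite, 15 min, RT) read afterwards.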
* = called active by the depositor; ? = inconclusive; . = no result given; [ ] = remark or other dose. Unless noted, calls come from the whole dose curve; as a rule, active = well fitted curve in the direction sought with a large enough effect; inconclusive = small, poorly fitted or top-dose-only effect, or another doubt; inactive = no such curve, though single readings can be large; an effect the other way counts as inactive or inconclusive.

SMILES	Nrf2 activator	IL2 activator	Nrf2 block	A549 tox
CCOc1ccc(C(=O)CC(NCc2cccs2)C(=O)O)cc1 (stereo not given)	11µM*	0	3%	1%
C(=C\c1ccco1)/c1ccc2ccccc2n1	?	-2	?	2%
Cc1sc2ncnc(NCC3CCCO3)c2c1C (stereo not given)	0%	0	21µM*	-12%
Cc1cccc(NC(=O)c2ccc(S(=O)(=O)N3CCC(C)CC3)cc2)n1	4%	0	15µM*	-3%
CCOC(=O)C1=C(C)N=c2s/c(=C/c3cccc([N+](=O)[O-])c3O)c(=O)n2C1c1ccc(OC)cc1OC (stereo not given)	0%[9.22 µM]	2	?	16µM*
CCOc1ccc(C2C(=O)N(C3CCCCCC3)CC(=O)N2CCc2ccc(OC)c(OC)c2)cc1OC (stereo not given)	1%	.	.	-1%
Cc1nn(Cc2ccc(Cl)cc2Cl)c(C)c1NC(=O)NC12CC3CC(CC(C3)C1)C2	-1%	0	21µM*	-12%
Cc1cccc(OCc2ccc(-c3nc(C#N)c(NCCN(C)C)o3)o2)c1	7%	.	16%	0%
Cn1nc(C(F)(F)F)c(/C=N/OC(=O)c2ccccc2)c1Sc1ccc(Cl)cc1	0%	0	15µM*	-7%
CCn1c(=O)c(C(=O)CN2c3ccccc3CC2C)c(N)n(Cc2ccccc2)c1=O (stereo not given)	1%	-1	?	-6%
COc1ccc(C(=O)/C=C/c2ccc(N3CCCCC3)c([N+](=O)[O-])c2)c(OC)c1	13µM*	-1	?	-22%
COc1ccc(CNC(=O)c2cc(=O)c3ccccc3o2)cc1	-1%	-3	13µM*	3%
O=C(Cn1c(=O)n(-c2ccccc2)c(=O)c2c3c(sc21)CCC3)c1ccc(Br)cc1	-1%	.	?	-7%
CCS(=O)(=O)c1ccc(N=Nc2ccc(O)c3ncccc23)c(OC)c1	2%	0	?	18µM*
CC1Cc2cc(S(=O)(=O)N3CCN(c4cccc(Cl)c4)CC3)ccc2N1C(=O)C1CC1 (stereo not given)	-1%	-3	?	2%
Cn1c(/C=C/c2ccc([N+](=O)[O-])o2)nc2ccccc2c1=O	?	18	21µM*	?
Clc1nc(NCc2ccco2)c2[nH]cnc2n1	.	.	?	-4%
O=C(Nc1nccs1)c1ccc(-c2cccc([N+](=O)[O-])c2)o1	4%	0	?	-10%
COCCCn1c(=N)c(C(=O)NC2CCCCC2)cc2c(=O)n3cc(C)ccc3nc21	0%	.	8%	0%
COc1ccc(Cc2[nH]n3c(=O)cc(C(C)C)nc3c2-c2ccccc2)cc1	0%	0	12µM*	?
O=C(CSc1nc(=O)n2cc(Cl)ccc2n1)Nc1ccc2c(c1)OCO2	0%	312*	-10%	-4%
Cc1csc2ncc(C(=O)NCc3ccco3)c(=O)n12	11µM*	1	9%	-15%[1.84 µM]
Nc1c(C(=O)c2ccccc2)sc(Nc2ccccc2)c1S(=O)(=O)c1ccccc1	0%	0	?	-21%
CC(=O)c1cccc(NC(=O)c2sc(-n3nc(C)c(Cc4ccc5c(c4)OCO5)c3C)nc2C)c1	0%	.	9.2µM*	?
O=C(c1cc(COc2c(F)cccc2F)on1)N1CCC(c2ccncc2)CC1	3%	0	7.3µM*	-19%
SMILES	Nrf2 activator	IL2 activator	Nrf2 block	A549 tox
Cc1ccc(C)c(Cn2c(=O)cc(C)c3c(C)nn(-c4cccc(F)c4)c32)c1	0%	.	4%	6%
Cc1cc(NC(=O)CS(=O)(=O)c2cn(Cc3cccc(Br)c3)c3ccccc23)no1	0%	-1	.	.
Cn1nc(-c2ccc(C(=O)Nc3cccc(Cl)c3)cc2)c2ccccc2c1=O	0%	-4	6.5µM*	-21%
COc1ccc(C)cc1NC(=O)N(C(C)C)C1CCN(C(C)=O)CC1	1%	.	-21%	1%
COC(=O)c1cccc(Nc2nn3c(=O)c4cc5c(cc4nc3s2)OCO5)c1	-1%	.	1%[9.27 µM]	-6%
CCCN1CNc2c(c(=O)[nH]c(=S)n2CCc2ccc(C)c(C)c2)C1	.	.	?	3%
COC(=O)c1ccsc1NC(=O)CSc1nnnn1-c1ccccc1SC	4%	-2	21µM*	-20%
CC(C)CC(=O)N(Cc1ccccc1)S(=O)(=O)c1ccc2c(c1)oc(=O)n2C	3%	.	19%	7%
